The text below walks through data of PubChem BioAssay (Tox21).

Test [1] can be described thus: qHTS assay to test for compound auto fluorescence at 460 nm (blue) in HEK293 cell free culture (AID 720681). Put shortly:
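Compounds were added to cell-free DMEM with 10% FBS and fluorescence read directly. The blue channel used 405 nm excitation and 460 nm emission, with triamterene as the reference fluorophore.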
(In qHTS, concentration-response curves come from the screen itself.)

Test [2] is described as follows: qHTS assay to test for compound auto fluorescence at 590 nm (red) in HepG2 cell free culture (AID 720684). A digest of the protocol: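 Rose Bengal sodium served as the reference for red signal. Test compounds were dispensed into serum-containing MEM (10% FBS) without cells, and plates were read at 540/590 nm.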
Test [3] can be described thus: qHTS assay to test for compound auto fluorescence at 460 nm (blue) in HepG2 cell free culture (AID 720685). A digest of the protocol: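 Cell-free plates of MEM plus 10% FBS received 23 nL compound or DMSO vehicle; blue-channel (405/460 nm) intensity scored against triamterene as reference fluorophore.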
Test [4] can be described thus: qHTS assay to test for compound auto fluorescence at 535 nm (green) in HepG2 cell free culture (AID 720686).
The target of test [5] is Glucocorticoid receptor (Homo sapiens) (UniProt P04150). Description: qHTS assay to identify small molecule agonists of the glucocorticoid receptor (GR) signaling pathway (AID 720691; active = well fitted activation curve with a large enough effect in the signal ratio in the repeat runs, not every such curve was filed as active; the % refers to the signal ratio). Put shortly: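 HeLa GR-bla reporter line; cells pre-incubated 4 h, compound in DMSO 18 h at 37 C; LiveBLAzer B/G FRET substrate 2 h RT; fluorescence intensity read-out.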
Chain of Glucocorticoid receptor (Homo sapiens) (P04150 whole entry, looked up): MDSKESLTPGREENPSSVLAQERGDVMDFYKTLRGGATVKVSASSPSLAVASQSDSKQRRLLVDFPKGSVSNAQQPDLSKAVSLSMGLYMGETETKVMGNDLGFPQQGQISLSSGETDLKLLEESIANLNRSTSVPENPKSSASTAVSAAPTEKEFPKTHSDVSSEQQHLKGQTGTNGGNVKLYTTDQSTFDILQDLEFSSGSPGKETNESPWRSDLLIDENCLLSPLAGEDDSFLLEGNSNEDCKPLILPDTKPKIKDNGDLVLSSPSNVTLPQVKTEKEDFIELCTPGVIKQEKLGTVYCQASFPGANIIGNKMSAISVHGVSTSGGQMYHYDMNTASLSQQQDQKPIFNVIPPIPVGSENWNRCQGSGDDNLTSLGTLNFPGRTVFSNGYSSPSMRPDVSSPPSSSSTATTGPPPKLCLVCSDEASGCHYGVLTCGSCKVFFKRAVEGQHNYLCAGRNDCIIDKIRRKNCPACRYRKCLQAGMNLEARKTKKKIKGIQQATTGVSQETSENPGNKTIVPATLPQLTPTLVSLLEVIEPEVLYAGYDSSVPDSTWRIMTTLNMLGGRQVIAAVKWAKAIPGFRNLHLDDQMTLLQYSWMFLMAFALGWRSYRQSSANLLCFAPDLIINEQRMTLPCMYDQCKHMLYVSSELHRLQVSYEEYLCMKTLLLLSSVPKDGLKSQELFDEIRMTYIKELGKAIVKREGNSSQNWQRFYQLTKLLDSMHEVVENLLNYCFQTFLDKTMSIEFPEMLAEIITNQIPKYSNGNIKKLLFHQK
Test [6] has the same target. Description: qHTS assay to identify small molecule antagonists of the glucocorticoid receptor (GR) signaling pathway (AID 720692; active = well fitted inhibition curve with a large enough effect in the signal ratio in the repeat runs, not every such curve was filed as active; the % refers to the signal ratio; also: potency is read from the fitted curve at half-maximal effect). A digest of the protocol:
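Read-out: beta-lactamase FRET substrate fluorescence, 2 h at room temperature, in HeLa cells stably carrying a GRE-driven bla reporter. Compounds were co-incubated with 5 nM dexamethasone agonist (final) for 18 h at 37 C.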

Test [7] in a line: qHTS assay to test for compound auto fluorescence at 535 nm (green) in HEK293 cell free culture (AID 720682). Put shortly:
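Compounds were pin-transferred into cell-free DMEM with 10% FBS, and green fluorescence was read at excitation 485 nm and emission 535 nm. Intensities were expressed as fluorescein-equivalent values.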

A short description of test [8]: qHTS assay to test for compound auto fluorescence at 460 nm (blue) in HepG2 cells (AID 720687). Put shortly:
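HepG2 cells in MEM with 10% FBS, attached overnight at 37 C, were exposed to compound or DMSO for 1 hr at 37 C, 5% CO2. Blue fluorescence was read at 405/460 nm, with triamterene as reference fluorophore.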

The nature of test [9]: qHTS assay to test for compound auto fluorescence at 590 nm (red) in HEK293 cell free culture (AID 720683). Put shortly: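 Cell-free wells of DMEM with 10% FBS received compound, and intrinsic fluorescence was read at excitation/emission 540/590 nm. Values expressed as equivalence to Rose Bengal sodium.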

Structures are written as SMILES. Values without a mark were called inactive. Results filed as inconclusive are left out. Active and inactive are the calls of the source. Unless noted, calls follow the shape of the dose curve; as a rule, active = well fitted curve in the direction sought with a large enough effect in the repeat runs; inconclusive = weak or mixed curves; inactive = flat fitted curve, though single readings scatter.
% is scaled to controls: 0 for no effect and ±100 for the full control effect.

As to `O=C(O)c1ccncc1`, the Potency entry in [1], in test [5] and in test [6] was “inactive” each time. Besides, the compound was classed as inactive in [2], in test [3] and in test [4].
Regarding `CC(=O)CC/C=C(\C)CC/C=C(\C)CC/C=C(\C)CCC=C(C)C`, the Potency result in [1] was “inactive”. The result in [7], in [2], in test [3], in [4] and in test [8] was inactive.
As to `OCCc1ccncc1`, the Potency result in test [1], in test [5] and in test [6] was “inactive” in each case. Further, the result in [7], in test [9], in test [3], in [4] and in test [8] was inactive.
As for `O=C1c2ccccc2C(=O)c2c1ccc(O)c2O`, the compound was called inactive in test [9], in test [3], in [4] and in test [8]. For the same compound, the Potency result in test [5] was “inactive”.
As to `CO[C@@H]1[C@@H](O[C@@H]2O[C@H](C)[C@@H](O[C@H]3C[C@@](C)(O)[C@@H](O)[C@H](C)O3)[C@H](N(C)C)[C@H]2O)[C@@H](CC=O)C[C@@H](C)[C@@H](O[C@@H]2CC[C@H](N(C)C)[C@@H](C)O2)/C=C/C=C/C[C@@H](C)OC(=O)C[C@H]1OC(C)=O`, the Potency entry in test [1] and in test [5] was “inactive” throughout. Besides, the call in test [7], in test [9], in test [2], in test [3], in test [4] and in test [8] was inactive.
With `O=[N+]([O-])c1cccc(I)c1`, the Potency result in test [1], in test [5] and in test [6] was “inactive” in each case. The compound was classed as inactive in test [7], in test [9], in test [3], in test [4] and in test [8].
On to `NC(=O)c1cc[n+](CC2=C(C(=O)[O-])N3C(=O)[C@@H](NC(=O)Cc4cccs4)[C@H]3SC2)cc1`, for which the fluorescence, % of fluorescent control in test [1] is 0.628% [at 18.6 µM]; in [9] it was 0.0033% [at 18.6 µM]; in test [3], 0.491% [at 18.6 µM]; in test [8], 0.406% [at 18.6 µM]. Moreover, in [7], the activity change is 0.0615% [at 18.6 µM]. Moreover, in test [2], the fluorescence, % of Rose Bengal is 0.512% [at 18.6 µM]. Further, the fluorescence, % of fluorescein control in [4] is -0.0061% [at 18.6 µM].
Consider `O=C(NC1CCN(CCc2c[nH]c3ccccc23)CC1)c1ccccc1`, for which the outcome in test [7], in [9], in test [3], in [4] and in test [8] was inactive.
As for `O=Cc1ccc([N+](=O)[O-])cc1`, the Potency entry in [1], in test [5] and in test [6] was “inactive” each time. The result in test [7], in test [9], in test [2], in test [3] and in test [4] was inactive.
On to `COc1ccc(C(=O)Nc2ccccc2)cc1[N+](=O)[O-]`, for which the Potency result in test [1], in test [5] and in test [6] was “inactive” throughout. Moreover, the outcome in test [7], in test [9], in test [2], in test [3], in [4] and in test [8] was inactive.
In the case of `Cc1cc(SC2=C(O)C[C@@](CCc3ccc(N)cc3)(C(C)C)OC2=O)c(C(C)(C)C)cc1CO`, the Potency entry in [1] is “inactive”. Moreover, the outcome in [9], in test [2], in [3], in test [4] and in [8] was inactive. Besides, in test [6], the Potency was 54.9 µM (active).
For `C=Cc1ccc(C=C)cc1`, the Potency result in test [1], in [5] and in [6] was “inactive” each time. Also, the compound was classed as inactive in test [7], in [9], in test [3] and in test [4].
For the compound `CCCCCCCCC(=O)OCC(C)OC(=O)CCCCCCCC` (stereo not given), the Potency entry in test [1] and in test [5] was “inactive” throughout. Further, the result in test [7], in test [9], in test [2], in test [3] and in [4] was inactive.
As for `CCCCCCOC(=O)c1ccccc1`, the Potency result in test [1], in [5] and in test [6] was “inactive” in each case. The call in test [7], in test [9], in [3], in test [4] and in test [8] was inactive.
On to `CCC(CC)C(=O)O`, for which the Potency result in test [1], in test [5] and in test [6] was “inactive” in each case. Besides, the call in test [7], in [9], in [2], in test [3], in test [4] and in test [8] was inactive.
`Clc1cccc(C(c2ccc3nc[nH]c3c2)n2ccnc2)c1` (stereo not given): the call in test [7], in [9], in test [2], in test [3], in test [4] and in [8] was inactive. Moreover, the Potency entry in test [5] was “inactive”.
In the case of `CCOC(OCC)OCC`, the Potency entry in test [1], in test [5] and in [6] was “inactive” throughout. For the same compound, the call in [7], in test [9], in test [3] and in test [4] was inactive.
On to `CCCCCCCCCCCCSCCOCCO`, for which the Potency entry in test [1], in test [5] and in test [6] was “inactive” each time. The compound was classed as inactive in test [7], in test [9], in [2], in test [3] and in test [4].
For the compound `CC(=O)Oc1cccc2c1C(=O)c1c(OC(C)=O)cc(C(=O)O)cc1C2=O`, the Potency entry in [1] and in [6] was “inactive” in each case. Besides, the compound was classed as inactive in test [7], in test [9], in test [3] and in [4].
Turning to `c1ccc(CN(Cc2ccccc2)Cc2ccccc2)cc1`, the Potency entry in [1] and in test [5] was “inactive” throughout. In addition, the result in test [7], in [9], in test [2], in test [3], in test [4] and in test [8] was inactive.
Regarding `CCCCCCCCCCCCCCCCCCCl`, the fluorescence, % of fluorescent control was -0.0234% [at 3.72 µM] in test [1], 0.0246% [at 3.72 µM] in test [9], -0.0175% [at 3.72 µM] in [3] and -0.0032% [at 3.72 µM] in test [8]. Further, the activity change in test [7] is 0.0076% [at 3.72 µM]. The fluorescence, % of Rose Bengal in [2] is -0.217% [at 3.72 µM]. The fluorescence, % of fluorescein control in test [4] was 0.0829% [at 3.72 µM].
Take `CCCCCCCCOCCCN`: the Potency entry in test [1] and in test [5] was “inactive” each time. Moreover, the outcome in test [7], in test [9], in test [3], in test [4] and in [8] was inactive.
As to `Cc1cc(C)n(CO)n1`, the Potency entry in test [1], in [5] and in test [6] was “inactive” in each case. Further, the compound was called inactive in test [7], in test [9], in [2], in test [3], in test [4] and in test [8].
Take `CCOc1ccccc1O`: the Potency entry in test [1] was “inactive”. The call in test [7], in test [2], in test [3] and in [4] was inactive.
As to `NC(=O)c1ccccc1C(N)=O`, the compound was called inactive in [7], in test [2], in [3] and in test [4].
`CCCC(=O)OCCC(C)C`: the compound was classed as inactive in [7], in test [9], in test [2], in [3], in test [4] and in test [8]. Moreover, the Potency entry in [5] and in test [6] was “inactive” in each case.
Regarding `CC(C)C[C@H](NC(=O)[C@H](Cc1ccccc1)NC(=O)c1cnccn1)B(O)O`, the Potency result in [1] and in [5] was “inactive” each time. In addition, the call in test [7], in [3], in test [4] and in test [8] was inactive.
